Holding throughout (experiment): PBM; 200 nM protein, PBS
Holding throughout (conditions): dsDNA, one strand shown

The target in experiment [1] is HOXB9 (Homo sapiens, UniProt P17482 171-250, T197M).
For experiment [2], the target named is HOXA2 (Homo sapiens, UniProt O43364 129-215, R185T).
In experiment [3] the target is HOXB9 (Homo sapiens, UniProt P17482 171-250).
Experiment [4] addresses T1, NKX2-6 (Homo sapiens, UniProt A6NCS4 118-204, R150C).
T1 sequence: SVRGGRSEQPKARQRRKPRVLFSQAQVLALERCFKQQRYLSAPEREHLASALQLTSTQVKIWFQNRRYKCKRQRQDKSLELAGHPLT

Experiment [5] concerns the target MSX2 (Homo sapiens, UniProt P35548 130-214, R199I).
Experiment [6] addresses ALX3 (Homo sapiens, UniProt O95076 139-225, N203Q).
For experiment [7], the target named is HOXA2 (Homo sapiens, UniProt O43364 129-215, R185K).
In experiment [8] the target is MSX2 (Homo sapiens, UniProt P35548 130-214).
Experiment [9] concerns the target ALX3 (Homo sapiens, UniProt O95076 139-225).
Experiment [10] has as its target ALX3 (Homo sapiens, UniProt O95076 139-225, L168Q).
The target of experiment [11] is HOXB9 (Homo sapiens, UniProt P17482 171-250, R186Q).
Experiment [12] addresses ALX3 (Homo sapiens, UniProt O95076 139-225, L168V).
The target in experiment [13] is MSX2 (Homo sapiens, UniProt P35548 130-214, F161Y).
Experiment [14] has as its target HOXA2 (Homo sapiens, UniProt O43364 129-215, Y150S).
In experiment [15] the target is ALX3 (Homo sapiens, UniProt O95076 139-225, N203S).
The target in experiment [16] is HOXA2 (Homo sapiens, UniProt O43364 129-215).
Experiment [17] has as its target NKX3-2 (Homo sapiens, UniProt P78367 192-278, P234S).
For experiment [18], the target named is NKX3-2 (Homo sapiens, UniProt P78367 192-278).
Experiment [19] addresses T2, SIX6 (Homo sapiens, UniProt O95475 114-200, L167I).
T2 sequence: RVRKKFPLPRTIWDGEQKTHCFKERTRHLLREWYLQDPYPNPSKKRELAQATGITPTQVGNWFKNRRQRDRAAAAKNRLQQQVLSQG

Sequence of HOXB9 (Homo sapiens, UniProt P17482 171-250, R186Q) (P17482 171-250 R186Q): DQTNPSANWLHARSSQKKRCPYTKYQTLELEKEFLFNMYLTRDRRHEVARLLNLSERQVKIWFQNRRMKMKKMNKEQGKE
Sequence of HOXB9 (Homo sapiens, UniProt P17482 171-250) (P17482 171-250): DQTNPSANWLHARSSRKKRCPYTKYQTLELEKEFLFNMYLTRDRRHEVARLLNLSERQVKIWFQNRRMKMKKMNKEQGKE
Sequence of HOXB9 (Homo sapiens, UniProt P17482 171-250, T197M) (P17482 171-250 T197M): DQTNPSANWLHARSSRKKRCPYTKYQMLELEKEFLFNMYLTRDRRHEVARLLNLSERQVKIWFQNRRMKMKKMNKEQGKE
Sequence of ALX3 (Homo sapiens, UniProt O95076 139-225, N203S) (O95076 139-225 N203S): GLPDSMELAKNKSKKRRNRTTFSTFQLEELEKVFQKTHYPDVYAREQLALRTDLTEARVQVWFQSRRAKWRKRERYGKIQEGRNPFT
Sequence of MSX2 (Homo sapiens, UniProt P35548 130-214, R199I) (P35548 130-214 R199I): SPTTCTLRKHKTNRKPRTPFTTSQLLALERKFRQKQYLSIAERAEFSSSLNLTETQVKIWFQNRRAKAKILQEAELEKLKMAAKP
Sequence of HOXA2 (Homo sapiens, UniProt O43364 129-215, R185T) (O43364 129-215 R185T): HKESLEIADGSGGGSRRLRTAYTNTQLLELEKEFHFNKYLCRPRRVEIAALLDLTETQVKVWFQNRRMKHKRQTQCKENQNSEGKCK
Sequence of MSX2 (Homo sapiens, UniProt P35548 130-214, F161Y) (P35548 130-214 F161Y): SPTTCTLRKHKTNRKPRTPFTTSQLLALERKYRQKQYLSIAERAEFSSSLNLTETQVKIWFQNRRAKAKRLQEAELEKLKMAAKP
Sequence of ALX3 (Homo sapiens, UniProt O95076 139-225) (O95076 139-225): as the sequence (O95076 139-225 N203S) above, with S65N counted along it
Sequence of HOXA2 (Homo sapiens, UniProt O43364 129-215) (O43364 129-215): as the sequence (O43364 129-215 R185T) above, with T57R counted along it
Sequence of NKX3-2 (Homo sapiens, UniProt P78367 192-278) (P78367 192-278): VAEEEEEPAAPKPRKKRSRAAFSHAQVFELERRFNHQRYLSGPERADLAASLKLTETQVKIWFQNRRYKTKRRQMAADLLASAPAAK
Sequence of ALX3 (Homo sapiens, UniProt O95076 139-225, N203Q) (O95076 139-225 N203Q): as the sequence (O95076 139-225 N203S) above, with S65Q counted along it
Sequence of MSX2 (Homo sapiens, UniProt P35548 130-214) (P35548 130-214): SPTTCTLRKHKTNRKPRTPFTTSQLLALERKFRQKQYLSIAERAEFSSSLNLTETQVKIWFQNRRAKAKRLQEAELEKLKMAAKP
Sequence of HOXA2 (Homo sapiens, UniProt O43364 129-215, Y150S) (O43364 129-215 Y150S): as the sequence (O43364 129-215 R185T) above, with Y22S, T57R counted along it
Sequence of ALX3 (Homo sapiens, UniProt O95076 139-225, L168Q) (O95076 139-225 L168Q): as the sequence (O95076 139-225 N203S) above, with L30Q, S65N counted along it
Sequence of ALX3 (Homo sapiens, UniProt O95076 139-225, L168V) (O95076 139-225 L168V): as the sequence (O95076 139-225 N203S) above, with L30V, S65N counted along it
Sequence of NKX3-2 (Homo sapiens, UniProt P78367 192-278, P234S) (P78367 192-278 P234S): as the sequence (P78367 192-278) above, with P43S counted along it
Sequence of HOXA2 (Homo sapiens, UniProt O43364 129-215, R185K) (O43364 129-215 R185K): as the sequence (O43364 129-215 R185T) above, with T57K counted along it

For GCGCGGCA, the binding signal in experiment [1] is 8.49 upbm affinity estimate (log intensity, higher = more binding, comparable within an allelic series); in [2], 7.06 upbm affinity estimate (log intensity, higher = more binding, comparable within an allelic series); in experiment [3], 8.54 upbm affinity estimate (log intensity, higher = more binding, comparable within an allelic series); in experiment [4] it was 9.57 upbm affinity estimate (log intensity, higher = more binding, comparable within an allelic series); in experiment [5], 9.56 upbm affinity estimate (log intensity, higher = more binding, comparable within an allelic series); in experiment [6], 7.82 upbm affinity estimate (log intensity, higher = more binding, comparable within an allelic series). Further, the binding signal in experiment [7] is 10.3 upbm affinity estimate (log intensity, higher = more binding, comparable within an allelic series); in experiment [8], 9.62 upbm affinity estimate (log intensity, higher = more binding, comparable within an allelic series); in [9], 7.75 upbm affinity estimate (log intensity, higher = more binding, comparable within an allelic series); in experiment [10], 7.66 upbm affinity estimate (log intensity, higher = more binding, comparable within an allelic series); in [11] it was 8.56 upbm affinity estimate (log intensity, higher = more binding, comparable within an allelic series); in experiment [12], 7.72 upbm affinity estimate (log intensity, higher = more binding, comparable within an allelic series). Moreover, the binding signal in experiment [13] was 9.62 upbm affinity estimate (log intensity, higher = more binding, comparable within an allelic series); in experiment [14] it was 10.4 upbm affinity estimate (log intensity, higher = more binding, comparable within an allelic series); in experiment [15], 7.83 upbm affinity estimate (log intensity, higher = more binding, comparable within an allelic series); in experiment [16], 6.94 upbm affinity estimate (log intensity, higher = more binding, comparable within an allelic series).
With CCCGTCTC, the binding signal in [1] is 8.46 upbm affinity estimate (log intensity, higher = more binding, comparable within an allelic series); in experiment [3] it was 8.32 upbm affinity estimate (log intensity, higher = more binding, comparable within an allelic series); in experiment [11] it was 8.4 upbm affinity estimate (log intensity, higher = more binding, comparable within an allelic series).
Turning to GAAGCGGC, the binding signal in experiment [1] is 8.49 upbm affinity estimate (log intensity, higher = more binding, comparable within an allelic series); in experiment [3], 8.36 upbm affinity estimate (log intensity, higher = more binding, comparable within an allelic series); in experiment [11], 8.37 upbm affinity estimate (log intensity, higher = more binding, comparable within an allelic series).
For CAGATCGG, the binding signal in experiment [1] is 8.72 upbm affinity estimate (log intensity, higher = more binding, comparable within an allelic series); in experiment [3] it was 8.44 upbm affinity estimate (log intensity, higher = more binding, comparable within an allelic series); in experiment [11], 8.55 upbm affinity estimate (log intensity, higher = more binding, comparable within an allelic series).
Regarding GGCGCAGA, the binding signal in experiment [1] was 8.52 upbm affinity estimate (log intensity, higher = more binding, comparable within an allelic series); in experiment [3] it was 8.62 upbm affinity estimate (log intensity, higher = more binding, comparable within an allelic series); in experiment [11], 8.63 upbm affinity estimate (log intensity, higher = more binding, comparable within an allelic series).
For CTCCCGCC, the binding signal in experiment [1] was 8.4 upbm affinity estimate (log intensity, higher = more binding, comparable within an allelic series); in experiment [3], 8.4 upbm affinity estimate (log intensity, higher = more binding, comparable within an allelic series); in experiment [11] it was 8.4 upbm affinity estimate (log intensity, higher = more binding, comparable within an allelic series).
Take GGACCTAC: the binding signal was 8.72 upbm affinity estimate (log intensity, higher = more binding, comparable within an allelic series) in experiment [1]; 8.47 upbm affinity estimate (log intensity, higher = more binding, comparable within an allelic series) in [3]; 8.62 upbm affinity estimate (log intensity, higher = more binding, comparable within an allelic series) in experiment [11].
AAGCCACC: the binding signal in experiment [1] was 8.58 upbm affinity estimate (log intensity, higher = more binding, comparable within an allelic series); in experiment [3], 8.55 upbm affinity estimate (log intensity, higher = more binding, comparable within an allelic series); in [11], 8.63 upbm affinity estimate (log intensity, higher = more binding, comparable within an allelic series).
In the case of AGGTCTGG, the binding signal in experiment [1] was 8.53 upbm affinity estimate (log intensity, higher = more binding, comparable within an allelic series); in experiment [3], 8.57 upbm affinity estimate (log intensity, higher = more binding, comparable within an allelic series); in experiment [11] it was 8.64 upbm affinity estimate (log intensity, higher = more binding, comparable within an allelic series).
Regarding GACTGACC, the binding signal in [1] is 8.57 upbm affinity estimate (log intensity, higher = more binding, comparable within an allelic series); in [3] it was 8.7 upbm affinity estimate (log intensity, higher = more binding, comparable within an allelic series); in [11] it was 8.7 upbm affinity estimate (log intensity, higher = more binding, comparable within an allelic series).
In the case of CGTGGACC, the binding signal in [1] is 8.66 upbm affinity estimate (log intensity, higher = more binding, comparable within an allelic series); in experiment [3], 8.61 upbm affinity estimate (log intensity, higher = more binding, comparable within an allelic series); in [11] it was 8.63 upbm affinity estimate (log intensity, higher = more binding, comparable within an allelic series).
Consider AGCGCGCC, for which the binding signal was 8.57 upbm affinity estimate (log intensity, higher = more binding, comparable within an allelic series) in [1]; 8.53 upbm affinity estimate (log intensity, higher = more binding, comparable within an allelic series) in [3]; 8.54 upbm affinity estimate (log intensity, higher = more binding, comparable within an allelic series) in experiment [11].
Regarding GCAGCCCC, the binding signal in experiment [1] is 8.47 upbm affinity estimate (log intensity, higher = more binding, comparable within an allelic series); in [3], 8.43 upbm affinity estimate (log intensity, higher = more binding, comparable within an allelic series); in [11] it was 8.5 upbm affinity estimate (log intensity, higher = more binding, comparable within an allelic series); in experiment [17] it was 10.7 upbm affinity estimate (log intensity, higher = more binding, comparable within an allelic series); in experiment [18], 10.7 upbm affinity estimate (log intensity, higher = more binding, comparable within an allelic series).
For the sequence GCCGGGCC, the binding signal in [1] is 8.36 upbm affinity estimate (log intensity, higher = more binding, comparable within an allelic series); in experiment [3], 8.42 upbm affinity estimate (log intensity, higher = more binding, comparable within an allelic series); in experiment [11] it was 8.41 upbm affinity estimate (log intensity, higher = more binding, comparable within an allelic series).
For CGTAGGCC, the binding signal is 8.47 upbm affinity estimate (log intensity, higher = more binding, comparable within an allelic series) in experiment [1]; 8.61 upbm affinity estimate (log intensity, higher = more binding, comparable within an allelic series) in experiment [3]; 8.63 upbm affinity estimate (log intensity, higher = more binding, comparable within an allelic series) in [11].
Take CAGGGGCC: the binding signal in experiment [1] was 8.21 upbm affinity estimate (log intensity, higher = more binding, comparable within an allelic series); in experiment [3], 8.25 upbm affinity estimate (log intensity, higher = more binding, comparable within an allelic series); in experiment [11], 8.25 upbm affinity estimate (log intensity, higher = more binding, comparable within an allelic series).
Consider ATGGTGTC, for which the binding signal in [19] was 9.97 upbm affinity estimate (log intensity, higher = more binding, comparable within an allelic series).
Regarding GCCACTCC, the binding signal in [1] was 8.73 upbm affinity estimate (log intensity, higher = more binding, comparable within an allelic series); in experiment [3], 8.79 upbm affinity estimate (log intensity, higher = more binding, comparable within an allelic series); in [11], 8.8 upbm affinity estimate (log intensity, higher = more binding, comparable within an allelic series).
On to AGCATCCG, for which the binding signal in experiment [1] was 8.64 upbm affinity estimate (log intensity, higher = more binding, comparable within an allelic series); in [3], 8.73 upbm affinity estimate (log intensity, higher = more binding, comparable within an allelic series); in [11], 8.71 upbm affinity estimate (log intensity, higher = more binding, comparable within an allelic series).
For GGTTCGGA, the binding signal in experiment [1] was 8.66 upbm affinity estimate (log intensity, higher = more binding, comparable within an allelic series); in [3] it was 8.54 upbm affinity estimate (log intensity, higher = more binding, comparable within an allelic series); in [11], 8.53 upbm affinity estimate (log intensity, higher = more binding, comparable within an allelic series).

Source of the values: paper PMC11006913.
